# A selection: hits, their analogues and other compounds. The true share with any hit is near 5.7%.
# KB-3-1 cytotox: kills parental KB-3-1 adenocarcinoma cells | KB-3-1 viability, CellTiter-Glo ATP luminescence, 72 h | Potency, µM (top dose mostly 46.1 µM), usual class: cytotoxic | 400,000 compounds, 1.4% hits | AID 1347075; note: nearly all actives have a fitted effect of over 60% in size
#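 KB-3-1 parental drug-naive adenocarcinoma cells in DMEM/10% FBS, incubated 72 h at 37 C with pin-transferred compounds across a concentration series. Viability by CellTiter-Glo luminescence; concentration-response curves fitted after normalization.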
# HT1080NT lethal: kills 2HG-producing HT-1080-NT fibrosarcoma cells; 360,000 compounds, 1.6% hits; Potency, µM (top dose mostly 46.1 µM), for the others: at the highest dose activity, negative = less viability, most hits filed as cytotoxic; HT-1080-NT fibrosarcoma viability, CellTiter-Glo ATP luminescence, 48 h;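 note: NT is the 2HG producing partner of a matched IDH1 knockdown line; 0% = DMSO-treated cells and -100% = media-only wells without cells; nearly all actives have a fitted effect of over 55% in size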
#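 Read-out is CellTiter-Glo luminescence after 10 minutes at room temperature, following 48 hours' compound treatment of HT-1080-NT cells (750 cells/well, RPMI, 5% FBS, 37 degrees C).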
# KB-V1 cytotox: KB-V1 MDR subline cytotoxicity; KB-V1 MDR cells viability, CellTiter-Glo, 72 h; Potency, µM (titrated, usually from 46.1 µM), usual class: cytotoxic; 400,000 compounds, 3.4% hits; note: nearly all actives have a fitted effect of over 60% in size
#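 Potencies derive from concentration-effect curves fitted to normalized luminescence (CellTiter-Glo) of KB-V1 cells treated for 72 h at 37 degrees C in phenol-red-free DMEM containing 10% FBS.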
# HT1080 IDH1KD tx: toxicity to HT-1080 IDH1 knockdown cells (counter line); Potency, µM (series often up to 46.1 µM), without a hit: top-dose activity, negative = toxicity, usual class: cytotoxic; HT-1080 IDH1 knockdown viability, ATP luminescence, 48 h; 360,000 compounds, 2% hits;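 note: 0% = DMSO wells and -100% = cell-free medium wells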
#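 In this qHTS, HT-1080 cells depleted of IDH1 are exposed for 48 h at 37 °C to compound titrations. Toxicity is scored from CellTiter-Glo luminescence, with DMSO as full viability and medium alone as none.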
# * = called active by the depositor; i = inactive; ? = inconclusive; / = no result given; ! = not confirmed by another sample. Calls come from the whole dose curve; as a rule, active = well fitted curve in the direction sought with a large enough effect; inconclusive = small, poorly fitted or top-dose-only effect, or another doubt; inactive = no such curve, though single readings can be large; an effect the other way counts as inactive or inconclusive. Unless noted, % is set by controls: 0 for no effect and ±100 for the full control effect; potency is the fitted concentration of half-maximal effect.
SMILES,KB-3-1 cytotox,HT1080NT lethal,KB-V1 cytotox,HT1080 IDH1KD tx
O=C(/C=C/c1ccc(O)cc1)c1ccc(O)cc1O,?,25.9µM*,?,23.1µM*
CCn1c(Cc2cccs2)nnc1SCC(=O)Nc1ccc(OC)c(OC)c1,i,6.6%,i,-2.0%
COc1ccccc1OCC(=O)OCC(=O)NC1CCCCC1,i,2.2%,i,-8.9%
COc1cccc(NC(=O)N2CCN3CCCCC3C2)c1 (stereo unspecified),i,/,i,/
O=C(CCl)N(C/C=C/c1ccccc1)c1ccc2c(c1)OCCO2,i,10.3µM*,i,?
c1ccc(CNCCCNCCCCNCCCNCc2ccccc2)cc1,?,?,?,5.17µM*
Cc1cc2c(cc(C(=O)OCC(=O)NCc3ccco3)n2C)s1,5.8µM*,13µM*,3.66µM*,10.3µM*
Cc1cc(N2CCCCC2)nc2ccc(NC(=O)/C=C/c3ccc(OCCC(C)C)cc3)cc12,i,/,i,/
CC(C)c1ccc(NC(=O)c2cc3c([nH]c2=O)CC(C)(C)CC3=O)cc1,i,/,i,/
CCc1ccc(NC(=O)CN(c2ccc(C)cc2)S(=O)(=O)c2cccs2)cc1,i,/,i,/
COc1cccc(-c2cc(C(=O)NCCc3ccc(C)cc3)[nH]n2)c1,i,/,i,/
Cc1nn(C(C)C(=O)Nc2cccc(F)c2)c(=O)c2c1sc1ccccc12 (stereo unspecified),i,/,i,/
CC1CN(C(=O)Nc2ccc(C(=O)NCc3ccccc3F)cc2)c2ccccc2S1 (stereo unspecified),i,/,i,/
CC(C)N(C(=O)COc1ccc(Br)cc1Cl)C(C)C,i,6.7%,14.6µM*,14.1%
Cc1ccccc1OCC(=O)N1N=C(c2cccnc2)CC1(O)C(F)(F)F (stereo unspecified),i,2.3%,20.6µM*,13.7%
O=C(Nc1nc(-c2ccccc2)c(C(=O)c2ccccc2)s1)c1ccc(S(=O)(=O)N2CCCC2)cc1,16.4µM*,-4.2%,3.66µM*,-13.4%
Cc1cc(/C=C/C#N)cc(C)c1Nc1nc(Nc2ccc3n[nH]nc3c2)c2[nH]cnc2n1,i,/,i,/
CCc1ccccc1NCC(=O)Nc1ccc(Cl)c(C(F)(F)F)c1,?,?,20.6µM*,?
COc1ccc(-n2ncc(C(=O)N3CCc4ccccc4C3)c2C2CCN(C(=O)OC(C)(C)C)CC2)cc1,i,/,i,/
CC(C)(C)OC(=O)N1CCCN(C(c2ccnc3ccccc23)c2nnnn2-c2ccc3c(c2)OCCO3)CC1 (stereo unspecified),?,23.1µM*,i,?
CCOC(=O)c1cnc2ccc(OC)cc2c1Nc1cccc(C(C)=O)c1,i,/,i,/
COc1cccc(C2(c3cccc(OC)c3)CC2C(=O)Nc2ccccc2Cl)c1 (stereo unspecified),i,?,?,20.6µM*
CC(=O)c1cc(Cl)ccc1OCc1cccc(S(=O)(=O)N2CCOCC2)c1,i,0.2%,18.4µM*,2.1%
CCC(=O)Nc1cc(-c2nn3c(C)nnc3s2)ccc1C,i,11.8%,i,15.5%
Cc1sc2ncnc(N/N=C/c3cccc(O)c3)c2c1C,i,?,i,?
SMILES,KB-3-1 cytotox,HT1080NT lethal,KB-V1 cytotox,HT1080 IDH1KD tx
Cc1cccc(NC(=O)CSc2nnc([C@@H]3CCCN3C(=O)OC(C)(C)C)o2)c1C,20.6µM*,7.1%,?,6.7%
Clc1ccc(CSc2nnc(-c3ccccn3)n2Cc2ccco2)c(Cl)c1,?,6.4%,10.3µM*,5.9%
COCc1cc(=O)n2[nH]cc(-c3ccccc3)c2n1,?,-5.1%,?,-27.1%
CCCNC(=O)COC(=O)c1ccccc1C(=O)c1ccc(Cl)c([N+](=O)[O-])c1,?,9.2µM*,i,5.17µM*
Cc1cccc(OCCN2CSC(=S)N(C)C2)c1,8.2µM*,18.4µM*,10.3µM*,?
COc1ccc(CCNC(=O)c2cccc(C(=O)NCCc3ccc(OC)cc3)n2)cc1,i,0.7%,18.4µM*,1.2%
COc1c(C)cccc1C(=O)Nc1ccc(-c2nc3ccccc3s2)c(Cl)c1,i,/,i,/
COc1cccc(NC(=O)Cn2c(=O)n(CCCCC(=O)NCc3ccccc3Cl)c(=O)c3ccccc32)c1,i,/,i,/
Cc1ccccc1-c1nc2c(=O)n(C)c(=O)nc-2n(C)n1,2.06µM*,/,?,/
Cc1cc(C)c(S(=O)(=O)N2CCN(C(=O)CCOc3ccccc3C)CC2)c(C)c1,?,5.6%,5.17µM*,-0.4%
Cc1ccccc1OCC(=O)Nc1ccc(N2CCN(C(=O)c3ccco3)CC2)cc1,?,?,7.31µM*,-8.5%
COCCN(Cc1cc2cc(C)cc(C)c2nc1Cl)C(=O)Nc1ccccc1,?,10µM*,5.8µM*,7.08µM*
CCCn1c2ccccc2c2cnn(CC(=O)NCCc3ccc(C)cc3)c(=O)c21,i,/,i,/
CC1(C)N=C(N)N=C(N)N1CCCCc1ccccc1,1.46µM*,?,i,0.146µM*
Cc1cc(C)c(NC(=O)CSc2nc3ccc(NC(=O)CSc4nnnn4Cc4ccccc4)cc3s2)c(C)c1,i,-25.4%,6.51µM*,6.9%
COc1ccc(C2=Nn3c(nnc3-c3ccc(OC)cc3)SC2)cc1,0.651µM*,?,1.3µM*,?
O=C(Nc1ccc(N2CCOCC2)cc1)c1cc2c(s1)CCCC2,i,-11.0%,i,?
O=[N+]([O-])c1ccc2c(c1)C=C/C2=C/c1ccccc1,i,/,i,/
COc1ccc(C)cc1NC(=O)CN1c2ccccc2S(=O)(=O)c2ccccc21,i,/,i,/
Cc1ccc(C(=O)Nc2ccc(Nc3ccccc3)cc2)cc1C,i,-29.7%,i,?
O=C(CSc1nc2ccccc2nc1Cc1ccc(Cl)cc1)N1CCc2ccccc21,i,/,?,/
COC(=O)c1sc(C(=O)OC)c(C(=O)OC)c1C(=O)OC,i,-1.5%,i,8.4%
Cc1ccc(C(=O)N2C(=S)C(c3ccc(F)cc3)=NC23CCN(C)CC3)cc1,i,?,?,18.4µM*
O=C(c1c(Cl)nc2sccn12)N1CCN(c2cccc(Cl)c2)CC1,1.64µM*,?,?,3.26µM*
CC(C)c1ccc(Nc2ncnc3onc(-c4ccc(F)cc4)c23)cc1,i,/,i,/
Cn1c(=O)c2c(-c3ccccc3)n(-c3ccccc3O)cc2n(C)c1=O,i,-0.5%,i,6.7%
Cc1cc(C)c(S(=O)(=O)Nc2cc(Cl)c3oc4c(c3c2)C(=O)CCC4)cc1C,i,/,i,/
Cc1cc(N2CCCC2)nc2ccc(NC(=S)NC(C)C)cc12,i,4.2%,i,9.7%
